# AMPAR-TARP mod = modulators of AMPA receptor GluA2-stargazin complexes; O88602+P19491; HEK293 GluA2+stargazin, membrane potential dye (FDSS), glutamate EC50; hits were called plate by plate, in both directions; calls only at 30 µM; hit rate 3.5% among 40,000;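 active = any of four per-well response measures lying three or more SD from its plate-wide compound average, in either direction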
# GIRK2 activator = Activators of human GIRK2-containing channels | P48051 | HEK293 GIRK2/NPY4 cells, thallium flux fluorescence | activation (% efficacy), % for hits at 37.5 µM | 34,000 tested, under 10 active;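 active = primary screen hit, no activity in plain HEK293 cells, and in GIRK2-only cells above 5% efficacy rising with concentration; inactive = the rest, including fluorescent compounds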;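 note: efficacy is normalized control-subtracted fluorescence 15 s after thallium addition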
# Target sequence (P48051 whole entry, looked up): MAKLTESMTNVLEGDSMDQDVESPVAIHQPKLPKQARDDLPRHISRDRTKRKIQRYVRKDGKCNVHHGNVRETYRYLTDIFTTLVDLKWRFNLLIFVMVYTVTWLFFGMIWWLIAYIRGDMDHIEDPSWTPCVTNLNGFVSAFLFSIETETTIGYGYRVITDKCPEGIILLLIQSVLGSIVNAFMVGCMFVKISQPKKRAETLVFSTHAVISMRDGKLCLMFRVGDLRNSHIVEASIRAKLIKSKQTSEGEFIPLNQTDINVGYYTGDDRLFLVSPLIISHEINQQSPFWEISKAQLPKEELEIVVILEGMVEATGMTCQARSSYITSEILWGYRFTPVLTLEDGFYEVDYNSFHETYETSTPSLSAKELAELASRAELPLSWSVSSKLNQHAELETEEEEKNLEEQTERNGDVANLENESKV
# * hit, by the source's call; i = inactive; nt = no result shown; + = active, no number; ! = not confirmed by another sample. The sample as a whole holds a higher share of hits than the screen did.
SMILES,AMPAR-TARP mod,GIRK2 activator
CC1CN(C)CCN1CC1CCN(C(=O)c2ccc(F)c(F)c2)CC1 (configuration not stated),i,i
O=C(NCCCn1cccc1)c1c(F)cccc1F,+,i
Cc1cccc(C)c1NC(=O)C(=O)NCC1CCN(C(C)C)CC1,nt,i
CN(C)C(CNC(=O)c1ccc(S(=O)(=O)N(C)C)cc1)c1cccn1C (configuration not stated),i,i
CCN(CCc1ccncc1)S(=O)(=O)c1cc(N2C(=O)CCS2(=O)=O)ccc1C,i,i
O=C(/C=C/c1ccc2c(c1)OCO2)Nc1ccc2c(c1)N(C(=O)C1CC1)CC2,+,i
COc1ccc(-c2nnc(NC(=O)C3CC3)o2)c(OC)c1,+,nt
COc1ccc(C)c2sc(N(Cc3ccncc3)C(=O)/C=C/c3ccc([N+](=O)[O-])cc3)nc12,+,i
CCCOC(=O)c1c(N)n(CCC)c2nc3ccccc3nc12,i,i
CSCCn1c(=NC(=O)c2ccn(C)n2)sc2cc3c(cc21)OCCO3,+,i
CC(C)OC(=O)C1(C(=O)OC(C)C)CC(CO)(CO)C1,i,nt
C=CCN1CC(c2nc3ccccc3n2Cc2ccc(C)cc2)CC1=O (configuration not stated),i,nt
Cc1c(Cl)cccc1S(=O)(=O)N1CCN(CCn2ccnc2)CC1,nt,i
COc1ccccc1-c1nnc(NC(=O)c2ccccc2)o1,i,nt
CCC(=O)Nc1nnc(-c2ccc3c(c2)CCCC3)o1,i,i
O=C(CSc1ncc(S(=O)(=O)c2ccc(Br)cc2)c(=O)[nH]1)Nc1ccccc1F,+,nt
COc1ccc(N(Cc2ccccc2)S(=O)(=O)c2ccc3nncn3c2)cc1,i,i
CC1(C)N=C(SCC(=O)Nc2ccc(F)cc2F)C(c2ccccc2)=N1,i,i
COC(=O)c1sccc1S(=O)(=O)N(CC(=O)Nc1cccc(OC)c1)c1ccc(Cl)cc1,+,i
Brc1ccc(Cn2c(CN3CCCC3)nc3ccccc32)cc1,i,nt
COC(=O)c1ccc(C)c(-n2c(N)c(C(=O)Nc3ccccc3)sc2=S)c1,i,i
CN(C)CCN(C(=O)CCCS(=O)(=O)c1ccc(F)cc1)c1nc2ccccc2s1,i,nt
O=C(NCCc1ccccc1)c1ccc(NS(=O)(=O)c2cccc(Cl)c2)cc1,i,nt
COc1ccc(NC(=O)NCC(O)C2CCCCC2)cc1 (configuration not stated),nt,i
COc1ccc(CCNC(=O)Nc2ccc3c(c2)N(C(=O)c2ccccc2)CCC3)cc1,nt,i
SMILES,AMPAR-TARP mod,GIRK2 activator
CN1CCN(C(C#N)c2ccc3c(c2)CCN3C)CC1 (configuration not stated),i,i
CCOC(=O)c1ccc(NC(=O)CS(=O)(=O)Cc2ccccc2)cc1,i,i
CCSc1nc(-c2ccccc2)c(NC(=O)CC)s1,i,i
CCOc1ccc(C(=O)Nc2cccc(-c3cnc4n3CCC4)c2)cc1,+,i
O=S(=O)(Nc1ccc(Br)cc1)N1CCCCCC1,+,nt
COc1ccc(C(=O)Nc2nnc(-c3ccccc3OC)o2)cc1OC,+,nt
NC(=O)c1ccc(NC(=O)CN2C(=O)c3ccccc3S2(=O)=O)cc1,i,i
CN1CCN(NC(=O)C(=O)Nc2ccc(F)c(Cl)c2)CC1,i,i
O=C(Cn1cnc(-c2ccccc2)cc1=O)NCCC(c1ccccc1)c1ccccc1,i,i
CC1=C(C(=O)OCc2ccccc2)C(c2ccc(Cl)cc2)NC(=O)N1 (configuration not stated),i,nt
O=C(Nc1ccc2scnc2c1)C(c1ccccc1)c1ccccc1,i,i
CCS(=O)(=O)Nc1ccc2c(c1)N(C(=O)C(C)(C)C)CC2,i,i
COc1ccc(Nc2cc(C)nc(NCCNC(=O)c3nccc(C)n3)n2)cc1,nt,i
COc1ccccc1CNC(=O)CC1CCCCN1S(=O)(=O)c1ccccc1 (configuration not stated),i,nt
COCCNC(=O)Cn1nc2c(c1NC(=O)c1cc(Cl)ccc1Cl)CSC2,i,i
N=c1sc(/C=C2\C=Nc3ccccc32)c(O)n1-c1nccs1,+,nt
COc1ccc(-c2nnc(NC(=O)c3cc(C)nn3C)o2)cc1OC,+,i
Cc1cc(C(=O)Nc2cccc3c2C(=O)NC3=O)on1,+,i
O=C(NCCn1ncc2c(N3CCN(c4ccccc4)CC3)ncnc21)c1cc2ccccc2o1,i,nt
CC(=O)Nc1cccc(NC(=O)c2cc3c(=O)n(C)c(=O)n(C)c3s2)c1,+,i
Cc1nnc(NC(=O)CCc2csc(NS(=O)(=O)c3ccccc3)n2)s1,+,i
Cc1ccc(S(=O)(=O)c2cnc(SCC(=O)Nc3ccc(Br)cc3)[nH]c2=O)cc1,i,i
O=C(c1nn(-c2ccc(F)cc2)cc1OCc1ccccc1)N1CCOCC1,i,i
Cc1cccc(Nc2ccc(N3CCN(C(=O)C(C)(C)C)CC3)nn2)n1,nt,i
O=C(NCc1ccccc1Cl)C(=O)NC(c1ccccc1)c1ccccc1,i,nt
SMILES,AMPAR-TARP mod,GIRK2 activator
Cn1nccc1C(=O)N(Cc1ccccn1)c1nc2ccc(Cl)cc2s1,nt,i
O=S(=O)(Cc1cccc(F)c1)NCC(O)c1ccc(C(F)(F)F)cc1 (configuration not stated),+,i
COc1ccc(C)c2sc(N(CCN3CCOCC3)C(=O)c3ccc(Br)s3)nc12,+,nt
COc1ccc(S(=O)(=O)CC(=O)N2CCN(c3nc4c(F)cc(F)cc4s3)CC2)cc1,i,i
Cc1cc(NC(=O)c2cccs2)n(C(C)C)n1,nt,i
O=S(=O)(N1CCOCC1)n1c(Cc2ccccc2)nc2ccccc21,+,i
CCNc1cc(C)nc(N2CCN(C(=O)COc3ccccc3)CC2)n1,i,i
O=C(NCC(c1ccco1)N1CCOCC1)C1CC=CCC1 (configuration not stated),+,i
COc1ccccc1N1CC(C)Cn2c1nc1c2c(=O)n(Cc2ccc(C)cc2)c(=O)n1C (configuration not stated),+,nt
COc1ccc(NC(=O)NCCc2ccsc2)cc1,nt,i
COCCNC(=O)C(=O)Nc1c2c(nn1C(C)(C)C)CS(=O)(=O)C2,i,i
CCN1CCN(C(=O)CCn2c(=S)[nH]c3ccccc3c2=O)CC1,i,nt
COc1ccc(NC(=O)C(=O)Nc2ccc([N+](=O)[O-])cc2)c(OC)c1,i,nt
O=c1ccc(-c2ccco2)nn1Cc1ccc([N+](=O)[O-])cc1,i,i
O=C(CSc1ccc(-c2ccc3ccccc3c2)nn1)NCc1ccc2c(c1)OCO2,i,i
COc1ccc(SCC(=O)Nc2cccc3ccccc23)cc1,i,nt
COc1ccc(S(=O)(=O)N2CCCc3cc(NC(=O)C4CC4)ccc32)cc1,i,nt
CCc1nnc(NS(=O)(=O)c2ccc(NC(=O)c3ccc([N+](=O)[O-])o3)cc2)s1,i,nt
COc1cccc2sc(=NC(=O)c3cc(C)no3)n(C)c12,+,i
COc1ccc(N2CC(NC(=O)c3ccccc3C(F)(F)F)CC2=O)cc1 (configuration not stated),+,nt

# Screens deposited in PubChem by several laboratories.
